Experimental data from PubChem BioAssay (NCI).
The panel holds about 83,000 compounds, 20% with a hit somewhere; the sample as a whole holds those more often.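 Single-concentration screen, 48 h exposure, 96-well plates. Endpoint: percent growth. Below 10 = active.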 Unmarked numbers belong to inactive results. The source made the active and inactive calls.

Tested on: HOP-62 NSCLC
Test: NCI-60 one-dose screen, 48 h (100 = growth as untreated, 0 = no growth, -100 = all killed)
Conditions: 10 µM unless noted

Going from `C=C1CCC2C3(C)COC(c4cc(F)cc(F)c4)OC3CCC2(C)C1CC(O)C1=CCOC1=O` (stereo not drawn) to `CC12CC[C@@H]3[C@]4(C)COC(c5c(F)cccc5F)O[C@@H]4CC[C@@]3(C)[C@@H]1CC(C1=CCOC1=O)O2` (stereo partly drawn), the growth falls from 90.6% to 56.2%.

Compared with `CC(=O)Nc1ccc(C(=O)NC(=S)Nc2ccc(S(N)(=O)=O)cc2)cc1`, `CC(=O)Nc1ccc(-n2cnc3ccc(-c4ccc(O)cc4)cc32)cc1` is lower in growth: 90.8% for the first, 53% for the second.

Going from `COc1cc(C2CC(c3cc(OC)c(OC)c(OC)c3)=Nc3c(N)nc(N)nc3N2)ccc1Oc1nc(NCCO)nc(N2CCOCC2)n1` (stereo not drawn) to `COc1cc(C2CC(c3cc(OC)c(OC)c(OC)c3)=NN2c2ccccc2)ccc1OCc1ccc(C)cc1` (stereo not drawn), the growth rises from 90.4% to 99.6%.

First: CC1=C(C(=O)c2ccccc2)C(c2cccc(Cl)c2Cl)n2c(nc3ccccc32)N1 (stereo not drawn)
Second: S=C(Nc1ccccc1)Nc1ccc(OCc2nc3ccccc3[nH]2)cc1
The growth of the first is lower: 14.9% for the first, 43.6% for the second.

First: CN1CCc2c(sc3ncnc(N/N=C/c4ccc(Cl)cc4Cl)c23)C1
Second: N/N=C(\N)c1c(N)nc(=S)[nH]c1-c1ccc(Cl)cc1Cl
The growth of the first is lower: 27.1% for the first, 92.5% for the second.

First: Cn1cc(NC(=O)c2cc(NC(=O)c3ccc(C#Cc4ccccc4)cc3)cn2C)cc1C(=O)NCCCN1CCOCC1
Second: Cn1cc(NC(=O)c2cc(NC(=O)c3ccc(/C=C/c4ccccc4)cc3)cn2C)cc1C(=O)NCCCN1CCOCC1
The growth of the first is lower: 85.4% for the first, 90.9% for the second.

First: COCOc1cc2oc(C(=O)N[C@@H](Cc3ccccc3)C(O)C(=O)NCc3ccccc3)c(C)c(=O)c2cc1OCOC (stereo partly drawn)
Second: COc1cc2c(c(OC)c1OC)C(=O)CC(c1cccc(NC(=O)c3cc(NC(=O)[C@H](CO)NC(=O)OC(C)(C)C)ccc3Cl)c1)O2 (stereo partly drawn)
The growth of the first is higher: 71.9% for the first, 50.3% for the second.

First: CC(C)c1ccc2c(N)c(C(=O)Nc3ccc(C(F)(F)F)cn3)sc2n1
Second: CC(=O)Nc1ccc(-n2cnc3cc(-c4ccc(O)cc4)ccc32)cc1C(F)(F)F
The growth of the first is higher: 57.7% for the first, 34.4% for the second.

Compared with `Cc1cccc(NC(=O)[C@]23CCC(C)(C)CC2C2=CCC4[C@@]5(C)C[C@@H](O)[C@H](O)[C@@](C)(CO)C5CC[C@@]4(C)[C@]2(C)CC3)c1` (stereo partly drawn), `Cc1ccc(NC(=O)[C@]23CCC(C)(C)CC2C2=CCC4[C@@]5(C)C[C@@H](O)[C@H](O)[C@@](C)(CO)C5CC[C@@]4(C)[C@]2(C)CC3)cc1` (stereo partly drawn) is lower in growth: 50.9% for the first, 47.2% for the second.

Compared with `NC(=S)Nc1cccc(NC(N)=S)c1`, `CC1=C(C(=O)OC(C)C)C(c2cccc(O)c2)NC(=S)N1` (stereo not drawn) is lower in growth: 119% for the first, 95.9% for the second.

First: O=C(/C=C/c1ccc(O)c(O)c1)NC1CCOC1O (stereo not drawn)
Second: O=S(=O)(Nc1cccc(-n2cnc3cc(-c4ccc(O)cc4)ccc32)c1)C1CC1
The growth of the first is higher: 101% for the first, 44.1% for the second.

Going from `CCN1C(=O)/C(=N\N=C(/C)c2ccc3c(c2)Nc2ccccc2S3)c2cc(Cl)ccc21` to `Cc1ccc(Cc2cnc(NC(=O)c3ccc(/C=C4\SC(=S)N(C)C4=O)cc3)s2)cc1`, the growth falls from 92.9% to 46.4%.

Compared with `S=C(NCCc1ccccc1)Nc1ccc(OCc2nc3ccccc3[nH]2)cc1`, `S=C(Nc1ccc(OCc2nc3ccccc3[nH]2)cc1)NC1CCCCC1` is lower in growth: 103% for the first, 95.1% for the second.

Going from `COc1ccc(-c2nc(SC(C)C)nc(NCCc3c[nH]c4ccccc34)c2C#N)cc1` to `Cn1cc(-c2nnc(N)nc2-c2c[nH]c3ccccc23)c2cccnc21`, the growth falls from 51.5% to 48.1%.

Going from `CN(C)CCCNC(=O)c1cc(NC(=O)c2cc(NC(=O)c3ccc(/C=C/c4ccccc4)cc3)cn2C)cn1C` to `CC(=O)OC[C@@]1(C)C2CC[C@]3(C)C(CC=C4C5CC(C)(C)CC[C@]5(C(=O)Nc5ccc(Br)cc5)CC[C@]43C)[C@@]2(C)C[C@@H](OC(C)=O)[C@@H]1OC(C)=O` (stereo partly drawn), the growth falls from 74.1% to 38.5%.

In the case of `COc1ccc2[nH]cc(-c3nnc(N)nc3-c3c[nH]c4ncc(Br)cc34)c2c1`, the growth was 75.8%.

With `O=C(COc1ccc(NC(=O)Nc2ccc(Cl)c(Cl)c2)cc1)N=Nc1c(O)[nH]c2ccc(Br)cc12` the growth was -71.3% (active).
In the case of `Cc1ccc(C(=O)CSc2nc3ccc(C)cc3c(=O)n2-c2ccc(F)cc2)cc1`, the growth was 7.49% (active).
In the case of `CN(C)CCn1c2ccccc2c2nc3ccc([N+](=O)[O-])cc3nc21`, the growth was -19.3% (active).
In the case of `CC1(C)CC[C@]2(C(=O)Nc3ccc(Br)cc3)CC[C@]3(C)C(=CCC4[C@@]5(C)C[C@@H](O)[C@H](O)[C@@](C)(CO)C5CC[C@]43C)C2C1` (stereo partly drawn), the growth was 5.6% (active).
For `COc1ccc(NC(=O)Cn2c(O)c(N=Nc3ccc(S(N)(=O)=O)cc3)c3ccccc32)cc1`, the growth was 8.57% (active).
With `CN(C)c1ccnc(CNCCSC2(c3ccc(C(F)(F)F)cc3)c3ccccc3CCc3ccccc32)c1` the growth was -57.8% (active).
In the case of `O=C(N/N=C/c1ccc(-c2ccc(O)cc2)o1)c1[nH]c2ccc(Br)cc2c1-c1ccccc1`, the growth was -11.3% (active).
